The values that follow come from PubChem BioAssay (Tox21).

The structures appear in SMILES notation. Several values for one entry are separate records, joined by “and”; a condition that tells them apart may be missing. Identical values can stand only once. A number with no mark means an inactive call. Records with an inconclusive call do not appear. Activity calls are given as the source filed them. Unless noted, calls follow the shape of the dose curve; as a rule, active = well fitted curve in the direction sought with a large enough effect in the repeat runs; inconclusive = weak or mixed curves; inactive = no such curve, though single readings can be large; an effect the other way counts as inactive or inconclusive.

In experiment [1] the target is Progesterone receptor (Homo sapiens) (UniProt P06401). Put plainly: qHTS assay to identify small molecule agonists of the progesterone receptor (PR) signaling pathway (AID 1346784; calls by dose curve; also: nearly all actives have a fitted effect of over 30% in size). The method in brief: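 HEK 293T PR-UAS-bla reporter cells, 2% charcoal-stripped FBS; 6 hr settle at 37C/5% CO2, compound (DMSO) 16 hr, LiveBLAzer B/G FRET substrate 2 hr RT, fluorescence intensity read.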
Chain of Progesterone receptor (Homo sapiens) (P06401 whole entry, looked up): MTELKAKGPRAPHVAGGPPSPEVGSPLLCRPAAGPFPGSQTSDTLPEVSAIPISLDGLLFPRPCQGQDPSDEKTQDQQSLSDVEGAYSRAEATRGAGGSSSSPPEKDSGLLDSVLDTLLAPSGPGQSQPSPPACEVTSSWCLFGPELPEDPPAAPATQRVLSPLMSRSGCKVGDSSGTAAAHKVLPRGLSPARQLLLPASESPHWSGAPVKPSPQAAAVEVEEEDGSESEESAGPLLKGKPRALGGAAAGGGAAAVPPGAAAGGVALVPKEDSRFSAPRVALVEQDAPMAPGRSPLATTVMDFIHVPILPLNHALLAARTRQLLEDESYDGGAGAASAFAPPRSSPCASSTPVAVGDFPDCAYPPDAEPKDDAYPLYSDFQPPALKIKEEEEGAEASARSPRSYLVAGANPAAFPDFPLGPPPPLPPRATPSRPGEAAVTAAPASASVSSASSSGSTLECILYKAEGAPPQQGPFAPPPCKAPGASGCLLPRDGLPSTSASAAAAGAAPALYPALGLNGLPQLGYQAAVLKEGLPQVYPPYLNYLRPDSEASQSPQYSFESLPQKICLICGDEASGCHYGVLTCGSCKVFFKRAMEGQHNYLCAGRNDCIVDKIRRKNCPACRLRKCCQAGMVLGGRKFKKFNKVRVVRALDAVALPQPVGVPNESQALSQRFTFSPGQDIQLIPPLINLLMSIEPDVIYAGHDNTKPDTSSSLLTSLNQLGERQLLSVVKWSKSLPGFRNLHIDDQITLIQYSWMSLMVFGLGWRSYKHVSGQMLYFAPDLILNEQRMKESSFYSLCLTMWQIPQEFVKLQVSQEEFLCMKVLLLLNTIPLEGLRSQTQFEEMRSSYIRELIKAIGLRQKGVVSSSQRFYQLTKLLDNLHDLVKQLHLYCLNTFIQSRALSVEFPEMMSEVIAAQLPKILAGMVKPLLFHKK

Experiment [2] in a line: qHTS assay to identify small molecule antagonists of the progesterone receptor (PR) signaling pathway - cell viability counter screen (AID 1346798). Also: series mostly up to about 92 µM; nearly all actives have a fitted effect of over 50% in size. Summed up:
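Luminescence readout (CellTiter-Glo, 30 min, RT) of viability in PR-UAS-bla HEK293T cells exposed to compound and R5020 agonist for 16 hr at 37C, 5% CO2; run in the same wells as the beta-lactamase reporter read.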

Experiment [3] is described as follows: qHTS assay to identify small molecule agonists of the progesterone receptor (PR) signaling pathway - cell viability counter screen (AID 1346799; calls by dose curve; also: nearly all actives have a fitted effect of over 45% in size). The method in brief: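 HEK293T PR-UAS-bla, 3,000 cells/well, 2% charcoal-stripped FBS; 6 h settle, compound 16 h at 37C/5% CO2; LiveBLAzer 2 h RT, then CellTiter-Glo 30 min RT, luminescence read.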
The nature of experiment [4]: qHTS assay to identify small molecule antagonists of the TGF-beta/Smad signaling pathway - cell viability counter screen (AID 1346824). Also: nearly all actives have a fitted effect of over 50% in size. Summed up:
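SBE-bla HEK 293T cells, incubated overnight, then compound plus 0.25 ng/mL TGF-beta1 (stock added) for 5 hr at 37 C. Viability was read in the same wells by CellTiter-Glo luminescence after 30 min at room temperature.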

The nature of experiment [5]: qHTS assay to identify small molecule agonists of the TGF-beta/Smad signaling pathway - cell viability counter screen (AID 1346829). Also: top concentration of the series differs between compounds; nearly all actives have a fitted effect of over 45% in size. Summed up: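 Tox21 qHTS format: SBE-bla HEK 293T cells treated with DMSO-dissolved compounds for 5 hr; CellTiter-Glo luminescence after 30 min at room temperature.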
Experiment [6] in a line: qHTS assay to identify small molecule agonists of the TGF-beta/Smad signaling pathway (AID 1346859; active = well fitted activation curve with a large enough effect in the signal ratio in the repeat runs, not every such curve was filed as active; the % refers to the signal ratio; also: series mostly up to about 77 µM). The method in brief: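 Read-out: fluorescence at 460 and 530 nm (405 nm excitation) after a 2 hr room-temperature incubation with beta-lactamase FRET substrate. SBE-bla HEK 293T cells had been treated with test compounds for 5 hr at 37 C.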
For experiment [7], the target named is Thyrotropin-releasing hormone receptor (Homo sapiens) (UniProt P34981). Put plainly: qHTS assay to identify small molecule antagonists of the thyrotropin-releasing hormone receptor (TRHR) signaling pathway (AID 1346877; active = well fitted inhibition curve with a large enough effect in the repeat runs, not every such curve was filed as active; also: series mostly up to about 51 µM). Summed up: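 TRHR-expressing HEK293 cells were seeded, cultured 18 h at 37 °C, then loaded with calcium dye for 2 h. Compounds were pre-incubated 5 min at room temperature before 1 nM TRH (final) was added, and kinetic fluorescence was recorded for 3 min.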
Chain of Thyrotropin-releasing hormone receptor (Homo sapiens) (P34981 whole entry, looked up): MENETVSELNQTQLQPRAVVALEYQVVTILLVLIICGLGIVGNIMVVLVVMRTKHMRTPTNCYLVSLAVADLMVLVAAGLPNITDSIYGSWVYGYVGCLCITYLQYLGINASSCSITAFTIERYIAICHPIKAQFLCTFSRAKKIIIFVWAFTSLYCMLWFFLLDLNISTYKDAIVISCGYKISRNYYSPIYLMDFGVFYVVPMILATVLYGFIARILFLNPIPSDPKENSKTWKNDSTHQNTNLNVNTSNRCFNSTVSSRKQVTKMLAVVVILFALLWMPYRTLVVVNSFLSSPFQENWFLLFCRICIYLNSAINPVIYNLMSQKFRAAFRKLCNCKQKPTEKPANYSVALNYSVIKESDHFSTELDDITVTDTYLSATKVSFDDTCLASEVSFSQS

The target is the same in experiment [8]. Put plainly: qHTS assay to identify small molecule agonists of the thyrotropin-releasing hormone receptor (TRHR) signaling pathway (AID 1346891; calls by dose curve; also: series mostly up to about 58 µM). The method in brief:
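HEK293/TRHR cells, 1500 per well, 18 h 37 °C; Ca dye 2 h 37 °C; pin-tool compound addition (agonist mode); kinetic fluorescence 3 min, 1 s reads; 15 concentrations, triplicate.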

A short description of experiment [9]: Human pregnane X receptor (PXR) small molecule agonists, qHTS cell viability counter screen (AID 1346977). Also: nearly all actives have a fitted effect of over 50% in size. The method in brief: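 Fluorescence read-out (CellTiter-Fluor) of viability in PXR-Luc HepG2 cells, multiplexed with the luciferase agonist read. Compounds in DMSO added after 5hr plating; 24hr total exposure at 37C, 5% CO2.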
Experiment [10] in a line: Caspase-3/7 induction in HepG2 cells by small molecules, qHTS assay (AID 1346978). Also: nearly all actives have a fitted effect of over 15% in size. The method in brief:
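Wild-type HepG2 cells, 2,000/well, settled 5 hr at 37 C and 5% CO2, then compound-treated for 17 hr; caspase-3/7 activity read by luminescent Caspase-Glo 3/7 after 30 min at room temperature.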

The nature of experiment [11]: Caspase-3/7 induction in CHO-K1 cells by small molecules, qHTS cell viability counter screen (AID 1346979). Also: nearly all actives have a fitted effect of over 35% in size. The method in brief: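 CHO-K1 wt, 1,500 cells/well; 5hr pre-incubation 37C/5% CO2; compound pin transfer (DMSO); 16hr exposure; CellTiter-Fluor added, 1hr, fluorescence read.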
A short description of experiment [12]: Caspase-3/7 induction in HepG2 cells by small molecules, qHTS cell viability counter screen (AID 1346981). Also: series mostly up to about 92 µM; nearly all actives have a fitted effect of over 30% in size. The method in brief: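 Wild-type HepG2 cells (2,000/well) were allowed to settle for 5 hr at 37 C, 5% CO2, then dosed with compounds in DMSO by pin transfer. After 16 hr at 37 C, CellTiter-Fluor was added and fluorescence read 1 hr later.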
Experiment [13] deals with Nuclear receptor subfamily 1 group I member 2 (Homo sapiens) (UniProt O75469). Put plainly: Human pregnane X receptor (PXR) small molecule agonists, qHTS assay (AID 1346982). Also: nearly all actives have a fitted effect of over 35% in size. Also: potency is read from the fitted curve at half-maximal effect. The method in brief:
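PXR-Luc HepG2 cells (CYP3A4 promoter-driven luciferase) were seeded in medium with 5% charcoal-stripped FBS, left 5 hr at 37 C, then exposed to compounds in DMSO for 24 hr. Luminescence was read after ONE-Glo addition.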

Experiment [14] addresses Nuclear receptor subfamily 1 group I member 2 (Rattus norvegicus) (UniProt Q9R1A7). The experiment can be described thus: Rat pregnane X receptor (rPXR) activation by small molecules, qHTS assay (AID 1346983). Also: nearly all actives have a fitted effect of over 20% in size. To be noted: rPXR luciferase reporter cells, One-Glo luminescence, 24 h; max activation: hits give high values. The method in brief: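 Cell-based rPXR activation assay: rPXR cells, 2,000 per well, rested 5hr at 37 C, then exposed to compounds in DMSO for 24 hr at 37 C. Luciferase activity read by One-Glo luminescence after 30 min at room temperature.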

Experiment [15] has as its target Nuclear receptor subfamily 1 group I member 2 (Homo sapiens) (UniProt O75469). Put plainly: CYP3A4 induction through human pregnane X receptor (PXR) by small molecules, qHTS assay (AID 1346984). Also: nearly all actives have a fitted effect of over 40% in size. Summed up: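 DPX-2 cells (HepG2 co-transfected with PXR and CYP3A4 promoter-luciferase) treated with compounds 24 h at 37C; luciferin-IPA CYP3A4 substrate 3uM final added for 3 h, then One-Glo; luminescence read. qHTS format.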

Experiment [16] shares this target. Put plainly: Human pregnane X receptor (PXR) activation by small molecules, qHTS assay (AID 1346985). Also: nearly all actives have a fitted effect of over 40% in size. Summed up: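 DPX-2 cells (HepG2 co-transfected with a PXR response element and a CYP3A4-promoter luciferase construct) were seeded at 2,000 per well, rested 5 hr at 37C, then exposed to DMSO-dissolved compounds for 24 hr. Activation was read as luciferase luminescence.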

Experiment [17] concerns the target Cytochrome P450 2D6 (Homo sapiens) (UniProt P10635). The experiment can be described thus: Cytochrome P450 Family 2 Subfamily D Member 6 (CYP2D6) small molecule antagonists: luciferase reporter qHTS assay (AID 1671196). Also: series mostly up to about 120 µM; nearly all actives have a fitted effect of over 50% in size. Summed up:
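CYP2D6 enzyme–substrate mix was held with compound for 10 min at room temperature, then NADPH regeneration solution was added and the reaction ran 1 h at room temperature. Luciferin product was detected by luminescence after 20 min with detection reagent.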

The target of experiment [18] is Cytochrome P450 2C19 (Homo sapiens) (UniProt P33261). Put plainly: Cytochrome P450 Family 2 Subfamily C Member 19 (CYP2C19) small molecule antagonists: luciferase reporter qHTS assay (AID 1671197). Also: series mostly up to about 120 µM; nearly all actives have a fitted effect of over 65% in size. The method in brief:
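Relative luminescence units recorded 20 min after the detection reagent stopped a 1 h, 37C CYP2C19 reaction on proluciferin substrate, which was started by NADPH regeneration following 10 min room-temperature compound preincubation; ketoconazole positive control.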

The nature of experiment [19]: Caspase-3/7 induction in CHO-K1 cells by small molecules, qHTS assay (AID 1346980). Also: nearly all actives have a fitted effect of over 15% in size. The method in brief: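 Wild-type CHO-K1 cells exposed to compounds for 17hr at 37 C, 5% CO2. Caspase-3/7 activity then measured by Caspase-Glo 3/7 luminescence after 30min at room temperature.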
% is scaled to controls: 0 for no effect and ±100 for the full control effect.

Chain of Cytochrome P450 2D6 (Homo sapiens) (P10635 whole entry, looked up): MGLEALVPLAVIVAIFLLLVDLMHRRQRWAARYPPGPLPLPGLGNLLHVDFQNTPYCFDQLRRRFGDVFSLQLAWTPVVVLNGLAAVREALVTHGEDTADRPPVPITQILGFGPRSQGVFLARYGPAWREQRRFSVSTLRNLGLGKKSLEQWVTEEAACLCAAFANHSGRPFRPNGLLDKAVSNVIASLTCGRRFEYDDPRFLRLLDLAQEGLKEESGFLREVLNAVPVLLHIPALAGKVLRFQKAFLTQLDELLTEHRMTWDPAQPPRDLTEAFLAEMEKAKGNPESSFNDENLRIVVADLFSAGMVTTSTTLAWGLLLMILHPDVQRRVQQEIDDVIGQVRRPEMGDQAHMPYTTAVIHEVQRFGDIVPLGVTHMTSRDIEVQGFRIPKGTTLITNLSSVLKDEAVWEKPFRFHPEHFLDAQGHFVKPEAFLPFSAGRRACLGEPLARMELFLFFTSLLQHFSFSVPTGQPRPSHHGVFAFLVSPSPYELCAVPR
Chain of Nuclear receptor subfamily 1 group I member 2 (Homo sapiens) (O75469 whole entry, looked up): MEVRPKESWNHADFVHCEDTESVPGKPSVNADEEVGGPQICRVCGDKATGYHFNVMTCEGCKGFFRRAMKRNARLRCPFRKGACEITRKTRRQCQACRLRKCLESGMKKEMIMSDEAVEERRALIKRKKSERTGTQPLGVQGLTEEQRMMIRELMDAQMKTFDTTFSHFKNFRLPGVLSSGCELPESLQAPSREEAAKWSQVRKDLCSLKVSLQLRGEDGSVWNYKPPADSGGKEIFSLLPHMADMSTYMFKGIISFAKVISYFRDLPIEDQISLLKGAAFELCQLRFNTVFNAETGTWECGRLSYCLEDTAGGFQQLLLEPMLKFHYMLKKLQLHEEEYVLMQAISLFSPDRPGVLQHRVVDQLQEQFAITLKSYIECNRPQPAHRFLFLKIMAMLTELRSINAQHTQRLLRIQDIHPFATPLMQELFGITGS
Chain of Cytochrome P450 2C19 (Homo sapiens) (P33261 whole entry, looked up): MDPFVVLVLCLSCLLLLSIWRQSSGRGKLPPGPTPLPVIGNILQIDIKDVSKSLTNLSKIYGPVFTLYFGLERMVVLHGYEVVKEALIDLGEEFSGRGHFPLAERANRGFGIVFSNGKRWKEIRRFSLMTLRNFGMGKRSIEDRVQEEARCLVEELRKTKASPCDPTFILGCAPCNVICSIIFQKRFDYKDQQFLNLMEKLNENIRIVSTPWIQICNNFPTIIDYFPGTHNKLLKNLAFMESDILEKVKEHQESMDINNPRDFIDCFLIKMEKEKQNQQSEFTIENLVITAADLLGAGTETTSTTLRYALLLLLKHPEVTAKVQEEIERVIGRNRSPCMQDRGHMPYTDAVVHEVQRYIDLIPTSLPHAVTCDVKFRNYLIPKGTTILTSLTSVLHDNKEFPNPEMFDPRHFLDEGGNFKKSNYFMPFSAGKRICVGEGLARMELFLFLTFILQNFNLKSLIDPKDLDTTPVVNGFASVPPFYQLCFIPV
Chain of Nuclear receptor subfamily 1 group I member 2 (Rattus norvegicus) (Q9R1A7 whole entry, looked up): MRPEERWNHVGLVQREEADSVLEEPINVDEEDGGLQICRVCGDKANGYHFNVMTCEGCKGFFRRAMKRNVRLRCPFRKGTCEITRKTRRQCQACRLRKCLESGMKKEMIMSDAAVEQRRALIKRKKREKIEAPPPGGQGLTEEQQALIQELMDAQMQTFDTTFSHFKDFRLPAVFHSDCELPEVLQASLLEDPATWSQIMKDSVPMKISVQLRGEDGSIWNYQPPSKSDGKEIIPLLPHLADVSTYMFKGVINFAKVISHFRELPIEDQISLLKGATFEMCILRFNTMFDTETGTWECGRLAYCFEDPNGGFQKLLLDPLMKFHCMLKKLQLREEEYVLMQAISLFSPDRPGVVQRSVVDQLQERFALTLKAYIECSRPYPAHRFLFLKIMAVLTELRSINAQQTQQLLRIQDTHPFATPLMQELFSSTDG

Regarding `CN1[C@@H]2CC[C@H]1CC(OC(=O)C(O)c1ccccc1)C2` (some centres not stated), the Potency entry in experiment [1], in experiment [2], in experiment [3], in experiment [8], in experiment [9] and in experiment [11] was “inactive” each time. Besides, the Potency result in experiment [12], in [13], in experiment [15], in [16], in experiment [17] and in experiment [18] was “inactive” throughout. The molecule was called inactive in [4], in experiment [5], in experiment [6], in experiment [7] and in [10]. Also, the max activation in experiment [14] is 2.11% and -0.222%.

`C1CCC2(CCCCO2)OC1`: the Potency entry in experiment [1], in [2], in experiment [3], in experiment [9], in experiment [11] and in experiment [12] was “inactive” throughout. Moreover, the Potency entry in experiment [13] and in experiment [18] was “inactive” each time. The call in [4], in [5], in experiment [6], in experiment [7] and in experiment [10] was inactive.

As for `CNC(=O)Nc1ccc(Cl)c(Cl)c1`, the Potency result in [1], in experiment [2], in [3], in [8], in experiment [9] and in experiment [11] was “inactive” throughout. In [12], the Potency entry was “inactive”. Also, the result in [4], in experiment [5], in experiment [6], in experiment [7], in experiment [10] and in [19] was inactive. The Potency in experiment [13] was 34.4 µM (active).

With `CC1OC1C1CCC2(C)OC2C1` (configuration not stated), the Potency result in [1], in experiment [2], in experiment [8], in experiment [9], in experiment [11] and in experiment [12] was “inactive” throughout. Moreover, the Potency result in experiment [13] and in experiment [17] was “inactive” in each case. In addition, the call in experiment [4], in experiment [5], in [6], in experiment [7], in experiment [10] and in experiment [19] was inactive.

In the case of `CCC(C)(CCCC(C)C)OC(C)=O` (configuration not stated), the Potency result in experiment [1], in [2], in [3], in experiment [11], in [12] and in [13] was “inactive” throughout. Besides, the call in experiment [4], in experiment [5], in [6], in [10] and in experiment [19] was inactive.

As for `C=COCC1CCC(COC=C)CC1` (configuration not stated), the Potency result in [1], in experiment [2], in [3], in experiment [9], in experiment [11] and in experiment [12] was “inactive” in each case. The Potency entry in experiment [13] and in [17] was “inactive” throughout. For the same molecule, the result in experiment [4], in experiment [5], in experiment [6] and in experiment [19] was inactive.

Consider `CCOc1c(N2CCOCC2)cnn(C)c1=O`, for which the Potency result in experiment [1], in experiment [2], in experiment [3], in experiment [8], in [9] and in experiment [11] was “inactive” in each case. Moreover, the Potency entry in experiment [12], in experiment [13] and in experiment [17] was “inactive” each time. Further, the outcome in experiment [4], in experiment [5], in [6], in experiment [7], in experiment [10] and in experiment [19] was inactive.
